Growth data for eight compounds are collected here from PubChem BioAssay (NCI).

Compounds without any hit were thinned out: in the full panel of roughly 83,000, 20% have a hit.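 Treatment: one concentration, 48 hours, 96-well format. Scoring: percent growth, with anything below 10 considered active.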 A number with no mark means an inactive call. Calls of active or inactive are those of the source.

What all share (assay): NCI-60 one-dose screen, 48 h (100 = growth as untreated, 0 = no growth, -100 = all killed)
One experiment concerns NCI-H23 lung. The settings on record: 10 µM unless noted.
Another experiment deals with NCI-H226 lung. Particulars: 10 µM unless noted.
For a further experiment, the system named is NCI-H322M lung. The settings on record: 10 µM unless noted.
The next experiment concerns HOP-62 NSCLC. Particulars: 10 µM unless noted.
The next experiment relates to NCI-H460 lung. The settings on record: 10 µM unless noted.
The subject of another experiment is NCI-H522 lung. The settings on record: 10 µM unless noted.
In another experiment the test system is A549/ATCC NSCLC. Particulars: 10 µM unless noted.
A further experiment relates to 786-0 renal. Particulars: 10 µM unless noted.
A further experiment relates to COLO 205 colon. The settings on record: 10 µM unless noted.
Another experiment relates to DU-145 prostate. Particulars: 10 µM unless noted.
For the next experiment, the system named is K-562 leukemia. Particulars: 10 µM unless noted.
The test system of another experiment is MALME-3M melanoma. The settings on record: 10 µM unless noted.
The subject of a further experiment is MDA-MB-231 breast. The settings on record: 10 µM unless noted.
A further experiment relates to RXF 393 renal. The settings on record: 10 µM unless noted.
The test system of another experiment is SF-268 CNS. Particulars: 10 µM unless noted.
The next experiment relates to SF-295 CNS. The settings on record: 10 µM unless noted.
In another experiment the test system is SF-539 CNS. The settings on record: 10 µM unless noted.
Another experiment has as its system UACC-257 melanoma. Particulars: 10 µM unless noted.
In the next experiment the test system is HOP-92 NSCLC. The settings on record: 10 µM.
The subject of a further experiment is M14 melanoma. Particulars: 10 µM unless noted.

Consider `COc1ccc(/C=C/C(=O)c2cccc(NC(=O)CSc3nc4ccccc4c(=O)n3-c3ccccc3)c2)cc1OC`, for which the growth was 106% in the experiment with NCI-H23 lung; 93.2% in the experiment on NCI-H226 lung; 105% with NCI-H322M lung; 111% with HOP-62 NSCLC; 100% with NCI-H460 lung; 96.9% in the experiment with NCI-H522 lung. Also, the growth is 91.5% with A549/ATCC NSCLC; 103% in the experiment on 786-0 renal; 123% in the experiment with COLO 205 colon; 105% in the experiment on DU-145 prostate; 89.9% in the experiment on K-562 leukemia; 107% in the experiment on MALME-3M melanoma. Further, the growth is 97.3% in the experiment on MDA-MB-231 breast; 97.7% in the experiment on RXF 393 renal; 94.6% in the experiment on SF-268 CNS; 103% in the experiment with SF-295 CNS; 101% with SF-539 CNS; 110% in the experiment with UACC-257 melanoma.

In the case of `C=CC(=O)N1CCC=C(c2cc3c(N[C@H](C)c4ccccc4)ncnc3[nH]2)C1`, the growth in the experiment with NCI-H23 lung is 83.3%; with NCI-H226 lung it was 58.5%; in the experiment on NCI-H322M lung it was 31%; with HOP-62 NSCLC, 58.5%; with NCI-H460 lung, 98%; in the experiment with HOP-92 NSCLC it was 38%. The growth is 43.6% in the experiment on 786-0 renal; 96% with COLO 205 colon; 42.9% with DU-145 prostate; 37% with K-562 leukemia; 101% in the experiment on MALME-3M melanoma; 44.4% in the experiment on MDA-MB-231 breast. Also, the growth in the experiment with RXF 393 renal was -17% (active); in the experiment on SF-268 CNS it was 60.1%; with SF-295 CNS, 72%; with SF-539 CNS it was 74.6%; in the experiment with UACC-257 melanoma, 87.4%.

As to `CCn1c(SCC(=O)Nc2cccc(C(=O)/C=C/c3ccc(Br)cc3)c2)nc2ccccc2c1=O`, the growth in the experiment with NCI-H23 lung is 82.9%; in the experiment with NCI-H226 lung, 88.9%; in the experiment on NCI-H322M lung it was 94.3%; in the experiment on HOP-62 NSCLC, 98.8%; with NCI-H460 lung, 98.9%; with HOP-92 NSCLC, 76.9%. The growth is 77.7% in the experiment with A549/ATCC NSCLC; 99.8% in the experiment on 786-0 renal; 112% in the experiment with COLO 205 colon; 104% in the experiment on DU-145 prostate; 77.3% in the experiment on K-562 leukemia; 95.3% in the experiment on MALME-3M melanoma. Also, the growth was 85.5% with MDA-MB-231 breast; 100% in the experiment on SF-268 CNS; 98.5% in the experiment on SF-295 CNS; 91.4% with SF-539 CNS; 96.3% with UACC-257 melanoma.

Consider `CCOP(=O)(OCC)OC[C@]12CCC(C)(C)C=C1[C@H]1CC[C@@H]3[C@@]4(C)CC[C@H](OP(=O)(OCC)OCC)C(C)(C)[C@@H]4CC[C@@]3(C)[C@]1(C)CC2`, for which the growth in the experiment on NCI-H23 lung is -38.4% (active); in the experiment on NCI-H226 lung, -72.3% (active); in the experiment with NCI-H322M lung it was 1.63% (active); in the experiment with HOP-62 NSCLC, -38.3% (active); with NCI-H460 lung it was -62.2% (active); in the experiment on HOP-92 NSCLC, -65.2% (active). For the same compound, the growth is -45.3% (active) in the experiment on A549/ATCC NSCLC; -59.7% (active) in the experiment with 786-0 renal; -43.1% (active) in the experiment with COLO 205 colon; -70.2% (active) in the experiment with DU-145 prostate; 4.74% (active) with K-562 leukemia; -12.8% (active) with MALME-3M melanoma. In addition, the growth in the experiment on MDA-MB-231 breast was -55.2% (active); in the experiment with SF-268 CNS, -59.7% (active); with SF-295 CNS, -66.2% (active); in the experiment on SF-539 CNS, -84.1% (active); in the experiment on UACC-257 melanoma, -8.01% (active).

As to `O=C(NNc1nc2cc(F)ccc2n2cccc12)c1ccncn1`, the growth is 30% in the experiment on NCI-H23 lung; 13.2% in the experiment on NCI-H226 lung; 31.7% in the experiment with NCI-H322M lung; 20.5% in the experiment with HOP-62 NSCLC; 9.08% (active) in the experiment on NCI-H460 lung; -6.6% (active) in the experiment with NCI-H522 lung. Also, the growth in the experiment on A549/ATCC NSCLC was 14.7%; in the experiment with 786-0 renal, 11%; in the experiment on COLO 205 colon, 10.3%; in the experiment on DU-145 prostate, 18.6%; in the experiment with K-562 leukemia, 14.6%; with MALME-3M melanoma it was 27.6%. In addition, the growth with MDA-MB-231 breast is 41.1%; in the experiment on RXF 393 renal, 30.3%; in the experiment with SF-268 CNS it was 19.6%; in the experiment on SF-295 CNS, 12.1%; in the experiment with SF-539 CNS, 4.41% (active); with UACC-257 melanoma, 5.01% (active).

Take `CC1(C)[C@@H](O)CC[C@]2(C)[C@H]3CC[C@@H]4[C@H]5[C@H](C(=O)/C=C\c6ccccn6)CC[C@]5(O)CC[C@@]4(C)[C@]3(C)CC[C@@H]12`: the growth was 31.7% with NCI-H23 lung; 16.3% in the experiment on NCI-H226 lung; 84.3% in the experiment with NCI-H322M lung; 73.6% in the experiment with HOP-62 NSCLC; 15.6% in the experiment with NCI-H460 lung; 60.9% with HOP-92 NSCLC. Further, the growth in the experiment on A549/ATCC NSCLC is 49.7%; in the experiment with 786-0 renal, 32.7%; in the experiment with COLO 205 colon, 67.7%; in the experiment on DU-145 prostate it was 33.4%; in the experiment with K-562 leukemia it was 7.45% (active); in the experiment on MALME-3M melanoma, 56.4%. Further, the growth in the experiment with MDA-MB-231 breast was 33.5%; with RXF 393 renal, -16.2% (active); in the experiment with SF-268 CNS it was 56.5%; in the experiment on SF-295 CNS it was 73.6%; with SF-539 CNS, 25.7%; in the experiment with UACC-257 melanoma, 61.9%. The growth in the experiment with M14 melanoma was 52.9%.

As to `Cc1noc(C)c1CSc1nc2ccccc2n1-c1ccccc1`, the growth was 90.9% in the experiment on NCI-H23 lung; 95.6% in the experiment with NCI-H226 lung; 104% in the experiment with NCI-H322M lung; 69% in the experiment on HOP-62 NSCLC; 107% in the experiment on NCI-H460 lung; 74.7% in the experiment on HOP-92 NSCLC. Moreover, the growth is 91.2% in the experiment on A549/ATCC NSCLC; 82.6% in the experiment with 786-0 renal; 105% with COLO 205 colon; 86.4% with DU-145 prostate; 88.6% in the experiment on K-562 leukemia; 118% with MALME-3M melanoma. Moreover, the growth with MDA-MB-231 breast is 81.5%; in the experiment with RXF 393 renal, 60.4%; in the experiment on SF-268 CNS, 85.7%; in the experiment on SF-295 CNS, 98.1%; in the experiment with SF-539 CNS, 95.3%; in the experiment on UACC-257 melanoma, 110%. The growth in the experiment on M14 melanoma is 104%.

As for `N#Cc1c(-c2cccs2)cc(-c2cnccn2)nc1SCC(=O)c1ccc(F)cc1`, the growth with NCI-H23 lung was 90.6%; with NCI-H226 lung, 89.3%; with NCI-H322M lung, 97.8%; in the experiment with HOP-62 NSCLC, 76.4%; with NCI-H460 lung it was 103%; in the experiment with HOP-92 NSCLC it was 76%. For the same compound, the growth is 86.6% in the experiment on A549/ATCC NSCLC; 88.6% with 786-0 renal; 105% in the experiment on COLO 205 colon; 79.5% with DU-145 prostate; 87.2% in the experiment with K-562 leukemia; 101% with MALME-3M melanoma. Further, the growth is 68.7% with MDA-MB-231 breast; 62.2% in the experiment with RXF 393 renal; 84.7% in the experiment on SF-268 CNS; 93.6% in the experiment with SF-295 CNS; 76.9% with SF-539 CNS; 109% with UACC-257 melanoma. Also, the growth with M14 melanoma is 116%.
